In PubChem BioAssay (NCATS):
Inconclusive results are not listed. Calls of active or inactive are those of the source. Calls come from the whole dose curve; as a rule, active = well fitted cell-killing curve with a large enough effect; inconclusive = small, poorly fitted or top-dose-only effect, or effect the other way; inactive = flat fitted curve, though single readings scatter. Where a SMILES comes first, the peptide text is derived from it. The star is where a group is joined. AFC = O=c1cc(C(F)(F)F)c2ccc(N*)cc2o1

Columns and labels:
Assay in all cases: Primary qHTS to identify gynecologic anti-cancer compounds using libraries of approved drugs and bioactive compounds (AID 1345084); note: nearly all actives have a fitted effect of over 55% in size
Conditions in all cases: Gynecologic cancer cell panel viability, ATPlite luminescence, 48 h; series mostly up to 57.5 µM
[1] = system: OV90
Outline: (§1)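 48 h compound exposure at 37 C, 5% CO2; five-point qHTS. ATPlite luminescence readout of cell ATP.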

[2] = system: PA-1
Outline: as §1

[3] = system: SKOV3
Outline: as §1

[4] = system: Tov-21-G
Outline: as §1

[5] = system: Tov112D
Outline: as §1
% is set by controls: 0 for no effect and ±100 for the full control effect; potency is the fitted concentration of half-maximal effect.

CC(=O)N[C@@H](Cc1c[nH]c2ccccc12)C(=O)N[C@@H](CCC(=O)O)C(=O)N[C@@H](Cc1cnc[nH]1)C(=O)N[C@@H](CC(=O)O)C(=O)Nc1ccc2c(C(F)(F)F)cc(=O)oc2c1 (Ac-WEHD-{AFC})
inactive: Potency [1] | Potency [2] | Potency [3] | Potency [4] | Potency [5]

O=C(CCc1ccccc1)N1CCC(O)(Cn2cnc3cc(Cl)ccc3c2=O)CC1
inactive: Potency [1] | Potency [2] | Potency [3] | Potency [4] | Potency [5]

CC1CCC2(OC1)OC1CC3C4CCC5C[C@@H](O[C@@H]6O[C@H](CO[C@@H]7OC[C@@H](O)[C@H](O)[C@H]7O)[C@H](O)[C@H](O)[C@H]6O)CC[C@]5(C)C4CC[C@]3(C)C1C2C (stereo not given in full)
inactive: Potency [1] | Potency [2] | Potency [3] | Potency [4] | Potency [5]

C/C=C/C=C/C=C/C(=O)OC1C=C(C=O)C(O)(C(=O)O)C2(C)CCCC(C)(C)C12 (stereo not given)
inactive: Potency [1] | Potency [2] | Potency [3] | Potency [4] | Potency [5]

O=C(/C=C\c1ccc(O)cc1)N[C@@H](Cc1ccc(O)cc1)C(=O)O
inactive: Potency [1] | Potency [2] | Potency [3] | Potency [4] | Potency [5]

C[S+](CC[C@H](N)C(=O)[O-])C[C@H]1O[C@@H](n2cnc3c(N)ncnc32)[C@H](O)[C@@H]1O (stereo not given in full)
inactive: Potency [1] | Potency [2] | Potency [3] | Potency [4] | Potency [5]

COc1cc(O)c2c(c1)C1=C[C@H](O)[C@@H](O)C[C@]1(C)OC2=O
inactive: Potency [1] | Potency [2] | Potency [3] | Potency [4] | Potency [5]

O=C(CCCCN1CCOCC1)Nc1ccc(-c2cccnc2)cc1
inactive: Potency [1] | Potency [2] | Potency [3] | Potency [4] | Potency [5]

C=C1CCC[C@]2(C)CC[C@@H](C(=C)C(=O)O)[C@H](O)[C@@H]12
inactive: Potency [1] | Potency [2] | Potency [3] | Potency [4] | Potency [5]

Cc1c(F)cc(C(=O)NC2CC2)cc1-c1c(F)cn2c(C(C)(C)C)nnc2c1F
inactive: Potency [1] | Potency [2] | Potency [3] | Potency [4] | Potency [5]

CN(C)CCn1cc(S(=O)(=O)c2cccc(F)c2)c2cccnc21
inactive: Potency [1] | Potency [2] | Potency [3] | Potency [4] | Potency [5]

Cc1cc(C)nc(NS(=O)(=O)c2ccc(NC(=S)NC(=O)COc3ccc(Br)cc3Cl)cc2)n1
inactive: Potency [1] | Potency [2] | Potency [3] | Potency [4] | Potency [5]

CO/N=C(/C(=O)N[C@@H]1C(=O)N2C(C(=O)O)=C(Cn3ccc(=N)n3CCO)CS[C@H]12)c1csc(N)n1
inactive: Potency [1] | Potency [2] | Potency [3] | Potency [4] | Potency [5]

COC(=O)/C=C/C12COC(C)(C)C1C(O)C(OC(C)=O)C1(C)C2CCC2(C)C(c3ccoc3)OC(=O)C3OC321 (stereo not given)
inactive: Potency [1] | Potency [2] | Potency [3] | Potency [4] | Potency [5]

CC1(C)CC[C@]2(C(=O)O[C@@H]3O[C@H](CO[C@@H]4O[C@H](CO)[C@@H](O)[C@H](O)[C@H]4O[C@@H]4O[C@H](CO)[C@@H](O)[C@H](O)[C@H]4O)[C@@H](O)[C@H](O[C@@H]4O[C@H](CO)[C@@H](O)[C@H](O)[C@H]4O)[C@H]3O)CC[C@]3(C)C(=CCC4[C@@]5(C)CC[C@@H](O)[C@@](C)(C(=O)O[C@@H]6O[C@H](CO)[C@@H](O)[C@H](O)[C@H]6O)C5CC[C@]43C)[C@@H]2C1 (stereo not given in full)
inactive: activity change, negative = cytotoxicity [1] -0.699% [at 6.55 µM] | activity change, negative = cytotoxicity [2] 5.56% [at 6.55 µM] | activity change, negative = cytotoxicity [3] -6.61% [at 6.55 µM] | activity change, negative = cytotoxicity [4] -1.95% [at 6.55 µM] | activity change, negative = cytotoxicity [5] -1.22% [at 6.55 µM]

CC(=O)N[C@H]1[C@H](O[C@H]2CC[C@@]3(C)C(CC[C@]4(C)C3CC=C3C5CC(C)(C)CC[C@]5(C(=O)O)[C@H](O)C[C@]34C)C2(C)C)O[C@H](CO[C@@H]2OC[C@H](O)[C@H](O)[C@H]2O[C@@H]2OC[C@@H](O)[C@H](O)[C@H]2O)[C@@H](O)[C@@H]1O (stereo not given in full)
inactive: activity change, negative = cytotoxicity [1] 9.62% [at 11.6 µM] | activity change, negative = cytotoxicity [2] 3.95% [at 11.6 µM] | activity change, negative = cytotoxicity [3] 10.7% [at 11.6 µM] | activity change, negative = cytotoxicity [4] -0.0551% [at 11.6 µM] | activity change, negative = cytotoxicity [5] -18.9% [at 11.6 µM]

CC1CC[C@]2(C(=O)O)CC[C@]3(C(=O)O)C(=CCC4[C@@]5(C)CC[C@H](OC6OC(C)C(O)C(OC7OC(CO)C(O)C(O)C7O)C6O)C(C)(C)C5CC[C@]43C)C2C1C (stereo not given in full)
inactive: Potency [1] | Potency [2] | Potency [3] | Potency [4] | Potency [5]

Nc1nc2c(c(=O)[nH]1)C[C@@H](CCc1ccc(C(=O)N[C@@H](CCC(=O)O)C(=O)O)cc1)CN2
inactive: Potency [3]
active: Potency [1] 501 nM | Potency [2] 282 nM | Potency [4] 100 nM | Potency [5] 1.26 µM

C[C@H](N)C(=O)N[C@@H](Cc1ccc(O)cc1)C(=O)N1CCC[C@H]1C(=O)NCC(=O)N[C@@H](CCCCN)C(=O)N[C@@H](Cc1ccccc1)C(N)=O
inactive: activity change, negative = cytotoxicity [1] 1.27% [at 11.6 µM] | activity change, negative = cytotoxicity [2] 3.5% [at 11.6 µM] | activity change, negative = cytotoxicity [3] 32.3% [at 11.6 µM] | activity change, negative = cytotoxicity [4] 1.95% [at 11.6 µM] | activity change, negative = cytotoxicity [5] 5.22% [at 11.6 µM]

O=C(/C=C/c1ccc(O)cc1)N[C@@H](Cc1ccc(O)cc1)C(=O)O
inactive: Potency [1] | Potency [2] | Potency [3] | Potency [4] | Potency [5]

O=C(O)COCCN1CCN([C@H](c2ccccc2)c2ccc(Cl)cc2)CC1
inactive: Potency [1] | Potency [2] | Potency [3] | Potency [4] | Potency [5]

OC[C@H]1O[C@@H](OC[C@H]2O[C@@H](OC/C=C/c3ccccc3)[C@H](O)[C@@H](O)[C@@H]2O)[C@@H](O)[C@@H]1O
inactive: Potency [1] | Potency [2] | Potency [3] | Potency [4] | Potency [5]

C=C1C(=O)OC2CC3(C)C(CC12)C(C)=CC(O)C3OC(C)=O (stereo not given)
inactive: Potency [1] | Potency [2] | Potency [3] | Potency [4] | Potency [5]

C[C@@H]1O[C@@H](O[C@H]2[C@H](OC(=O)[C@]34CCC(C)(C)C[C@H]3C3=CCC5[C@@]6(C)C[C@H](O)[C@H](O[C@@H]7O[C@H](CO)[C@@H](O[C@H]8OC[C@](O)(CO)[C@H]8O)[C@H](O)[C@H]7O)[C@@](C)(CO)C6[C@H](O)C[C@@]5(C)[C@]3(C)C[C@H]4O)OC[C@H](O)[C@@H]2O)[C@H](O)[C@H](O)[C@H]1O[C@@H]1OC[C@@H](O)[C@H](O[C@@H]2OC[C@](O)(CO)[C@H]2O)[C@H]1O (stereo not given in full)
inactive: activity change, negative = cytotoxicity [1] -28.7% [at 6.55 µM] | activity change, negative = cytotoxicity [2] 18.7% [at 6.55 µM] | activity change, negative = cytotoxicity [3] 13.1% [at 6.55 µM] | activity change, negative = cytotoxicity [4] -9.27% [at 6.55 µM] | activity change, negative = cytotoxicity [5] -0.812% [at 6.55 µM]

CC(C)=CCC[C@](C)(O)[C@H]1CC[C@]2(C)[C@@H]1[C@H](O)CC1[C@@]3(C)CC[C@H](O)C(C)(C)C3[C@@H](O[C@@H]3O[C@H](CO)[C@@H](O)[C@H](O)[C@H]3O[C@@H]3OC[C@@H](O)[C@H](O)[C@H]3O)C[C@]12C (stereo not given in full)
inactive: Potency [1] | Potency [2] | Potency [3] | Potency [4] | Potency [5]

COC(=O)C[C@H]1[C@]2(C)C3=C(C)[C@H](c4ccoc4)C[C@H]3O[C@@H]2[C@H](OC(C)=O)C2[C@](C)(C(=O)OC)C=CC(=O)[C@@]21C (stereo not given in full)
inactive: Potency [1] | Potency [2] | Potency [3] | Potency [4] | Potency [5]

C[C@@H]1C[C@@H](O)[C@@]23CO[C@@H](O)[C@@H]2CCC[C@@H]3[C@@]12C[C@@H](c1ccoc1)OC2=O
inactive: Potency [1] | Potency [2] | Potency [3] | Potency [4] | Potency [5]

C=C(CO[C@@H]1O[C@H](CO[C@@H]2OC[C@](O)(CO)[C@H]2O)[C@@H](O)[C@H](O)[C@H]1O)C1Cc2cc(C(C)=O)ccc2O1 (stereo not given in full)
inactive: Potency [1] | Potency [2] | Potency [3] | Potency [4] | Potency [5]

CO[C@H]1/C=C\O[C@@]2(C)Oc3c(C)c(O)c4c(O)c(c5c(nc6cc(C)ccn65)c4c3C2=O)NC(=O)/C(C)=C\C=C/[C@H](C)[C@H](O)[C@@H](C)[C@@H](O)[C@@H](C)[C@H](OC(C)=O)[C@@H]1C
inactive: Potency [1] | Potency [2] | Potency [3] | Potency [4] | Potency [5]

C/C=C/c1ccc2c(c1)[C@@H](C)[C@H](c1ccc(O)cc1)O2
inactive: Potency [1] | Potency [2] | Potency [3] | Potency [4] | Potency [5]
